The record followed here is ChEMBL document CHEMBL1857833, “Screening and optimization of specific chemical series against human African Trypanosomiasis (HAT)”.

Among all 4,400 compounds or so, about 390 (8.9%) showed an effect of 50% or more. For the sample, strong results were picked, then their nearest neighbours and some compounds at random.

The experiment concerns Trypanosoma brucei. Briefly: DNDI: Inhibition of Human African Trypanosomiasis, SBRI 427, in vitro at 2 ug.mL-1. In kind it is functional.
Take `COc1ccc(Oc2nc(C)ccc2/C(=N/O)NCc2cc(F)ccc2F)cc1`: the “% inhibition” value is on record as 15%.

`CC1CCC(N/C(=N\O)c2ccc(Oc3ccc(Cl)cc3)nc2)CC1` (stereo not drawn): the “% inhibition” value came out at 88%.

With `Cc1cc(C)cc(Oc2nc(C)ccc2/C(=N/O)Nc2ccc(C(C)C)cc2)c1`, the “% inhibition” value is listed as 0%.

Take `Cc1ccc(Oc2nc(C)ccc2/C(=N/O)NCc2cc(F)cc(F)c2)c(C)c1`: the “% inhibition” value is listed as 6%.

Regarding `CSc1ccc(Oc2cc(/C(=N/O)N3CC(C)CC(C)C3)ccn2)cc1` (stereo not drawn), the “% inhibition” value worked out at 18%.

For `Cc1cc(C)cc(Oc2ccc(/C(=N/O)NC3CCN(Cc4ccccc4)C3)cn2)c1` (stereo not drawn), the “% inhibition” value is listed as -11%.

For the compound `COC(=O)C1CCN(/C(=N\O)c2cccnc2Oc2ccccc2OC)CC1`, the “% inhibition” value was determined as 15%.

Regarding `COc1cc(CNCc2coc(-c3cccs3)n2)cc(OC)c1`, the “% inhibition” value is -7%.

On to `CCN(CC)CCNCc1coc(-c2ccc(F)cc2)n1`, for which the “% inhibition” value was -17%.

Consider `CC(C)c1ccc(Oc2ccc(/C(N)=N/O)cn2)cc1`, for which the “% inhibition” value is 23%.

For `Cc1ccc(/C(=N/O)NC2CCCC2)c(Oc2cccc(C(C)C)c2)n1`, the “% inhibition” value is reported as 3%.

Take `COc1ccc(Oc2ncccc2/C(=N/O)NCC2CCCO2)cc1` (stereo not drawn): the “% inhibition” value is recorded as -15%.

In the case of `COC[C@H]1CCCN1Cc1coc(-c2cccc(F)c2)n1`, the “% inhibition” value is listed as 0%.

Regarding `COC(=O)C1CCN(/C(=N\O)c2cccnc2Oc2ccccc2OC(C)C)CC1`, the “% inhibition” value stood at -2%.

Turning to `Cc1ccc(/C(=N/O)NC2CCCC2)c(OCC2CCCCC2)n1`, the “% inhibition” value came out at 12%.

For `Cc1cccc(-c2nc(Cn3cc(C=O)nc3C)co2)c1`, the “% inhibition” value is listed as 1%.

Regarding `Cc1ccc(/C(=N/O)NC2CCC(C)CC2)c(OCc2ccccn2)n1` (stereo not drawn), the “% inhibition” value is given as 100%.

Consider `C=COCCCNCc1coc(-c2ccc(C(C)(C)C)cc2)n1`, for which the “% inhibition” value was 53%.

Turning to `Brc1ccc(-c2nc(CNCCCN3CCOCC3)co2)cc1`, the “% inhibition” value is -12%.

Turning to `O/N=C(\NC1CCCC1)c1cccnc1Oc1ccccc1F`, the “% inhibition” value came out at 96%.

Take `O/N=C(\NCc1cc(F)cc(F)c1)c1ccc(Oc2cccc(F)c2)nc1`: the “% inhibition” value worked out at 42%.

Regarding `O/N=C(/c1ccc(Oc2cc(Cl)ccc2Cl)nc1)N1CCN(C2CCCC2)CC1`, the “% inhibition” value is given as 22%.

Take `Cc1cccc(Oc2ccc(/C(=N/O)N(C)C3CCCCC3)cn2)c1`: the “% inhibition” value is 4%.

Regarding `CCC(CC)N/C(=N\O)c1ccc(C)nc1Oc1ccc(F)c(Cl)c1`, the “% inhibition” value is reported as 100%.

On to `Cc1nccn1/C(=N\O)c1ccc(Oc2ccc(Cl)cc2)nc1`, for which the “% inhibition” value is on record as 5%.

`O/N=C(\Nc1ccccc1)c1cccnc1OCc1ccccc1`: the “% inhibition” value was determined as 77%.

For the compound `Oc1ccc(-c2nc(CN3CCCCCC3)co2)cc1`, the “% inhibition” value was 9%.

For `O/N=C(\NCc1cccnc1)c1ccnc(Oc2cc(Cl)ccc2Cl)c1`, the “% inhibition” value is given as 17%.

Consider `O/N=C(\NC1CCCCC1)c1ccnc(Oc2ccc(Cl)cc2)c1`, for which the “% inhibition” value is reported as 99%.

Regarding `CC(NCc1coc(-c2ccc(OC(F)(F)F)cc2)n1)c1cccc2ccccc12` (stereo not drawn), the “% inhibition” value was -34%.

As to `Cc1cc(Oc2nc(C)ccc2/C(N)=N/O)cc(C(C)C)c1`, the “% inhibition” value amounted to 55%.

Consider `O/N=C(/c1ccnc(Oc2ccc(Cl)cc2)c1)N1CCN(c2ccccc2)CC1`, for which the “% inhibition” value is on record as 28%.

On to `O/N=C(/c1ccc(Oc2c(F)c(F)cc(F)c2F)nc1)N1CCN(c2ccc(F)cc2)CC1`, for which the “% inhibition” value came to 22%.

As to `Cc1ccc(Oc2ccc(/C(=N/O)Nc3ccccc3)cn2)c(C)c1`, the “% inhibition” value is recorded as 22%.

Turning to `Cc1ccc(/C(=N/O)NC2CCc3ccccc32)c(Oc2cccc(F)c2)n1` (stereo not drawn), the “% inhibition” value is recorded as 23%.

Turning to `CCC(C)(C)N/C(=N\O)c1cccnc1OCC(C)(C)C`, the “% inhibition” value came out at 11%.

As for `CSc1ccc(Oc2nc(C)ccc2/C(=N/O)NC(C)C)cc1`, the “% inhibition” value was -8%.

Turning to `c1ccc(-c2nc(CNCC3CC3)co2)cc1`, the “% inhibition” value worked out at 28%.

For the compound `CC(=O)c1ccc(N2CCN(Cc3coc(-c4ccc(F)cc4)n3)CC2)cc1`, the “% inhibition” value is -5%.

Take `COc1ccc(Oc2ncccc2/C(=N/O)N2C(C)CCC2C)cc1` (stereo not drawn): the “% inhibition” value is on record as -10%.

On to `COc1ccc(CN/C(=N\O)c2cccnc2OCc2ccccc2)cc1`, for which the “% inhibition” value is given as 10%.

In the case of `Cc1ccc(/C(=N/O)N2C(C)CCCC2C)c(Oc2cccc(F)c2)n1` (stereo not drawn), the “% inhibition” value is on record as 15%.

Regarding `CSc1ccc(Oc2ncccc2/C(=N/O)NCc2cccnc2)cc1`, the “% inhibition” value was found to be 2%.

Consider `Cc1ccccc1-c1nc(CN2CCN(c3ccc(F)cc3)CC2)co1`, for which the “% inhibition” value is recorded as -10%.

`CCCC(C)NCc1coc(-c2ccccc2Br)n1` (stereo not drawn): the “% inhibition” value is given as -7%.

Regarding `O/N=C(/c1ccnc(Oc2ccc(F)c(Cl)c2)c1)N1CCCCC1`, the “% inhibition” value worked out at 8%.

Take `Clc1ccc(-c2nc(CN3CCN(Cc4ccccc4)CC3)co2)c(Cl)c1`: the “% inhibition” value was 12%.

With `O/N=C(\NC1CCCCC1)c1ccc(Oc2ccc3ccccc3c2)nc1`, the “% inhibition” value is 77%.

Regarding `CC(C)c1ccc(N/C(=N\O)c2ccc(Oc3cccc4ccccc34)nc2)cc1`, the “% inhibition” value is 16%.

In the case of `CCOc1ccccc1N(Cc1ccccc1)Cc1coc(-c2ccc(O)cc2)n1`, the “% inhibition” value was -16%.

For `CN(Cc1coc(-c2ccc(C(F)(F)F)cc2)n1)CC1OCCO1`, the “% inhibition” value came to -7%.

On to `COc1cc(CNCc2coc(-c3ccc(O)cc3)n2)cc(OC)c1`, for which the “% inhibition” value was found to be 8%.

For the compound `COC(=O)C1CCN(/C(=N\O)c2ccnc(Oc3ccc(F)c(Cl)c3)c2)CC1`, the “% inhibition” value was found to be -5%.

As for `CCOc1ccccc1-c1nc(CNC(CC)COC)co1` (stereo not drawn), the “% inhibition” value is listed as 5%.

For `COc1ccc(Oc2cc(/C(=N/O)N3CCC=N3)ccn2)cc1`, the “% inhibition” value came out at 39%.

As for `Cc1cccc(Oc2ccc(/C(=N/O)NC3CCc4ccccc43)cn2)c1` (stereo not drawn), the “% inhibition” value stood at 10%.

Consider `CN(Cc1coc(-c2ccc(C(F)(F)F)cc2)n1)Cc1ccco1`, for which the “% inhibition” value was determined as 18%.

Regarding `Cc1cc(C)cc(Oc2ccc(/C(N)=N/O)cn2)c1`, the “% inhibition” value is 11%.

Regarding `COc1cccc(-c2nc(CN(C)CCC#N)co2)c1`, the “% inhibition” value is given as 4%.

As for `CSc1ccc(Oc2cc(/C(=N/O)NC3CCc4ccccc43)ccn2)cc1` (stereo not drawn), the “% inhibition” value is listed as 9%.

In the case of `Cc1ccc(/C(=N/O)N2CCCCC2)c(Oc2ccc(F)cc2)n1`, the “% inhibition” value amounted to 24%.

Consider `Cc1cc(C)n(/C(=N\O)c2ccnc(Oc3cccc4c3CCCC4)c2)n1`, for which the “% inhibition” value is 57%.

Turning to `COc1ccc(NCc2coc(-c3cccc(F)c3)n2)cc1`, the “% inhibition” value is listed as 14%.

On to `Cc1ccc(/C(=N/O)N2CCCC2C)c(Oc2cccc(C(C)C)c2)n1` (stereo not drawn), for which the “% inhibition” value is reported as 0%.

Consider `COC[C@H]1CCCN1Cc1coc(-c2ccc(C)cc2)n1`, for which the “% inhibition” value was found to be -9%.

Regarding `Cc1ccc(/C(=N/O)NC2CCCCC2)c(Oc2ccc3ccccc3c2)n1`, the “% inhibition” value stood at 97%.

In the case of `CSc1ccc(Oc2nc(C)ccc2/C(=N/O)N2CCSCC2)cc1C`, the “% inhibition” value is 12%.

With `Cc1ccccc1-c1nc(CN(CCN(C)C)Cc2ccccc2)co1`, the “% inhibition” value came to 54%.
